molecular target: CT47A1; assay: pooled miR-30 sensor sort-seq; sequence = guide strand; conditions: shRNA
Note: reference of the scale not given here.

| Sequence | sensor-assay potency score (higher = more potent) |
| --- | --- |
| TCTGCGTCTGGTTCCTCTGTGG | -0.289 |
| TTCCTCGCCTGCAGCATCTTGG | -0.775 |
| TGCATCCTTCTCTTTTTCTTGT | -0.624 |
| TGTTTTCTGCATCCTTCTCTTT | -1.05 |
| TTGTTCTTTCTCTTCCTCGCCT | 0.277 |
| TTTAGTGACTTCCTCTGGGGCC | -0.087 |
| ATTTAGTGACTTCCTCTGGGGC | -0.669 |
| TGTTCTTTCTCTTCCTCGCCTG | 0.234 |
| TCACCTTGTTTTCTGCATCCTT | 0.106 |

molecular target: CTBP2; assay: as above; conditions: shRNA

| Sequence | sensor-assay potency score (higher = more potent) |
| --- | --- |
| TCGCTGTCTCTTGACTTTGTGC | -1.38 |
| TAAGGCTTTCTCGTCCACCAGG | -0.686 |
| TTGCTTGCTGGTCTATTACTGA | -0.788 |
| TTGAGATTGCAGTGCAAGGAGA | -0.597 |
| ACAAATTCTGTCCAATCGCTGT | -0.83 |
| TGCTGGTCTATTACTGACCAAG | -1.63 |
| TATCCGCACGATCACTCTCAGG | -1.62 |
| TATGGTAAAGTCATTGATGAGG | -1.17 |
| TACCTTCACAAATTCTGTCCAA | -0.0172 |
| TTCGTTTAGAACCTTCTCGTGG | -0.189 |
| TTCGGGGCATCTTTCAACGGAC | -0.791 |
| TTCTGTCCAATCGCTGTCTCTT | -0.623 |
| TTGTGAGTCACTGGGATGCCTC | -1.08 |
| TCGTTTAGAACCTTCTCGTGGA | 0.661 |
| TTCGTTGAGATTGCAGTGCAAG | -1.27 |
| AATCGCTGTCTCTTGACTTTGT | 0.0201 |
| TAAAATATGACGCTGAATCCAA | -0.138 |
| TTATGTTCGTTGAGATTGCAGT | -0.485 |
| TTGCTGGTCTATTACTGACCAA | -0.982 |
| TTTCCTGCGTCGACTGCGCGTC | -0.459 |
| TAGAGTCCGCTGTCTCTTCCAC | -0.12 |
| AATTTCTTAAGCTTTCTGGGAT | 0.0586 |
| TTGCAGTGCAAGGAGACGCAGT | -0.883 |

molecular target: CTCFL; assay: as above; conditions: shRNA

| Sequence | sensor-assay potency score (higher = more potent) |
| --- | --- |
| TTAGAAGTTGCTTCTGTCGGAA | -0.207 |
| TTGTATAAAAACATTTGTCTTT | -0.651 |
| TTTGGGGACATTTTCGCCGTGT | -0.126 |
| TTTCTTTGAAATATCCAGCTAC | 0.55 |
| TTGAATTATGTAAAACATCTTT | -0.709 |
| TAAAGGTGAACCTTGCTCCTAT | 0.214 |
| TTGAATTTGAAACTGTGAGAAC | -1.1 |
| TTGAGGAGCATTTCACACCTTA | 0.0619 |
